Out of some 2,200 compounds screened, about 1,200 (55%) were called active. The limit is not given here; nearly all actives have IC50 up to about 92 µM. So high a share suggests a set chosen from earlier hits. The list shows a part of the results.
Experiment: counter assay for TAg ATPase ADP read-out – biochemical, ADP-Hunter, fluorescence, counter-screen (AID 2501);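 also: purified T antigen ATPase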;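 as to inhibition: 0% = enzyme with vehicle and 100% = reference inhibitor wells; higher means more inhibition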
Settings: series mostly up to 100 µM; inhibition: at the top concentration

Which “inhibition” value does the source give for CSc1ncc(CN2CCCC(C(=O)Nc3ccc(-c4ccco4)cc3)C2)cn1 (stereo not given) here?
Its value is 23.6% (inactive).

For COc1cc(/C=N/NC2=NCCCCC2)ccc1O, which IC50 is on record?
Its IC50 is 4.15 µM (active).

Which “inhibition” value does the source give for CN1CCc2cccc3c2[C@@H]1Cc1ccc(O)c(O)c1-3 here?
Its value is -223% (inactive).

With Cc1cc(C)c2c(c1)NC(C(=O)O)C1CC=CC21 (stereo not given) as the compound, how does the “inhibition” value read?
The value was 9.1% (inactive).

Which “inhibition” value does the source give for Cc1ccc(C)c(-n2c3nc(=O)[nH]c(=O)c-3cc3cc([N+](=O)[O-])ccc32)c1 here?
Its value is -8.14% (inactive).

Which “inhibition” value does the source give for CCN(CC)C(=S)SSC(=S)N(CC)CC here?
Its value is -2.02% (inactive).

For C(=N\Nc1nc2ccccc2[nH]1)/c1cccs1, which IC50 is on record?
The IC50 was 7.86 µM (active).

Which “inhibition” value does the source give for O=c1c2cc(N3CCOCC3)ccc2[nH]c(=S)n1Cc1ccco1 here?
The value was 26.4% (inactive).

With CC1=C(C#N)c2nc(N)c(C#N)c(C)c2/C1=C\c1ccc(OCC(=O)O)c(Cl)c1 as the compound, how does the IC50 read?
The IC50 was 95.7 µM (active).

Which IC50 does the source give for COc1cc(/C=N/NC(=O)CNC(=O)c2ccco2)ccc1O here?
The IC50 was 2.71 µM (active).

Which “inhibition” value does the source give for O=C(O)CC1S/C(=N/N=C/C2CC=CCC2)NC1=O (stereo not given) here?
Its value is 12.7% (inactive).

For Cc1nc(N)sc1N=Nc1c(C)n(C)n(-c2ccccc2)c1=O, which IC50 is on record?
Its IC50 is 10.3 µM (active).

For O=C(CCN1C(=O)/C(=C\c2ccco2)SC1=S)Nc1ccc(C(=O)O)c(O)c1, which “inhibition” value is on record?
The value was -4.22% (inactive).

For O=C(c1cccc(F)c1)N1CCC(N2CCOCC2)CC1, which “inhibition” value is on record?
The value was 0.59% (inactive).

Which “inhibition” value does the source give for COc1ccc(-c2c(C)nn3c(-c4ccccc4)cc(C)nc23)cc1 here?
Its value is -13.8% (inactive).

With CC1CCN(CC(C)OC(=O)c2ccc3c(c2)OCCO3)CC1 (stereo not given) as the compound, how does the “inhibition” value read?
The value was -4.34% (inactive).

With Cc1cc(C)c2c(=O)n(CC(=O)Nc3cccc(Cl)c3C)sc2n1 as the compound, how does the “inhibition” value read?
Its value is -7.59% (inactive).

Which IC50 does the source give for Cc1ccc(N=c2oc3cc(O)ccc3cc2C(N)=O)cc1 here?
Its IC50 is 17.1 µM (active).

With O=c1cc(-c2ccccc2Cl)oc2cc(O)cc(O)c12 as the compound, how does the “inhibition” value read?
Its value is -10.2% (inactive).

With O=C(c1ccco1)N1CCCC(Nc2ccc3c(c2)OCCO3)C1 (stereo not given) as the compound, how does the IC50 read?
The IC50 was 13.5 µM (active).

For COc1ccc2c(c1OC)C(=O)N1c3ccccc3N=C(c3ccc([N+](=O)[O-])cc3)CC21 (stereo not given), which “inhibition” value is on record?
Its value is -23.3% (inactive).

With CCC(=O)NC(C)C(c1cccs1)N1CCN(c2ccccc2)CC1 (stereo not given) as the compound, how does the “inhibition” value read?
Its value is 1.69% (inactive).

For CCOC(=O)c1ccc(S(=O)(=O)Nc2nc3cc(S(=O)(=O)NC4=NCCCCC4)ccc3s2)cc1, which “inhibition” value is on record?
Its value is -36.8% (inactive).

With COc1cc(C(c2c(C)[nH][nH]c2=O)c2c(C)[nH][nH]c2=O)ccc1OC(C)C as the compound, how does the IC50 read?
The IC50 was 69 µM (active).

With COc1ccccc1-n1cc(CN2CCN(C3CCCCC3)C(CCO)C2)cn1 (stereo not given) as the compound, how does the “inhibition” value read?
Its value is 8.82% (inactive).

With O=C(CCCN1C(=O)/C(=C\c2ccco2)SC1=S)Nc1ccc(O)cc1C(=O)O as the compound, how does the “inhibition” value read?
Its value is 18% (inactive).

For Cc1cc(C)c(S(=O)(=O)Nc2ccc(O)cc2)cc1C, which IC50 is on record?
The IC50 was 12.1 µM (active).

For Cc1c(C=NCCOCc2ccccc2)cnn1C, which “inhibition” value is on record?
The value was -11.4% (inactive).

For CSc1cccc(NC(=O)CN2C(=O)c3ccccc3S2(=O)=O)c1, which “inhibition” value is on record?
The value was 14% (inactive).

Which IC50 does the source give for CN(C)c1ccc(NC(=O)CN2CCC(N3CCCCC3)CC2)cc1 here?
Its IC50 is 6.64 µM (active).

Source: PubChem BioAssay AID2501 (Southern Research Specialized Biocontainment Screening …, 2010)
